Source: PubChem BioAssay
MEX-5 binding: C. elegans MEX-5 TCR-2 RNA binding activity; Q9XUB2; MEX-5/FITC-TCR2 RNA binding, fluorescence polarization; hits give low values; activity score (negative = inhibition of binding), % at 10 µM; 0.38% of 300,000 active;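 active = inhibition past about -25% in most replicates, and total fluorescence under double the plate's negative control median, limit read from the data; inconclusive = replicates evenly split on the limit, or fluorescence at least double controls; inactive = too little inhibition in most replicates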;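 also: 0% = DMSO and -100% = 5 µM competing unlabeled TCR2 RNA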
Bcl-xL primary: Bcl-xL (human) inhibition; inhibition, % at 10.9 µM; 0.7% of 320,000 active; GST-Bcl-xL / FITC-Bim BH3 peptide fluorescence polarization;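 active = inhibition above the mean of all tested compounds plus 3 SD, cutoff set per campaign, cut at about 30% in these data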;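 also: 0% = DMSO wells and 100% = unlabeled Bim-BH3 peptide competitor; inhibitors lower millipolarization by displacing the labeled peptide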
Target sequence (Q07817 whole entry, looked up): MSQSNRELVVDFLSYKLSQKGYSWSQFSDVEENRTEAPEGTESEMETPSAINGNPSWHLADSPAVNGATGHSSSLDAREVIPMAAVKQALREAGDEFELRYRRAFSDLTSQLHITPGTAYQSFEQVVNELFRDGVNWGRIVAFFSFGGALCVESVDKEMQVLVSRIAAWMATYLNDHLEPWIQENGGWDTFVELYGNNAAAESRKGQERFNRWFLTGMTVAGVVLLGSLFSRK
EBV gp42 block: EBV gp42 inhibition | Q1HVG2 | Fluorescence polarization binding assay, mP read-out | inhibition, % (tested at 21.74 µM) | 0.42% of 220,000 active | AID 1085; in the data active = inhibition above about 50%
Target sequence (Q1HVG2 whole entry, looked up): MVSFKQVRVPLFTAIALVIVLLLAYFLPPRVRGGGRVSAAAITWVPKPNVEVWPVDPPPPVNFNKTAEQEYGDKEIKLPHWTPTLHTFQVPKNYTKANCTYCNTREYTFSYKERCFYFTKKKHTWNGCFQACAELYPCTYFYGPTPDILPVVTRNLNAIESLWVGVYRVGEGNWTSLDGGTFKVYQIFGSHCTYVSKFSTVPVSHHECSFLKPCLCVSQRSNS
MCL1-BIM inh: MCL1-BIM-BH3 interaction inhibition (human); AID 2057; Q07820; GST-MCL1 / FITC-Bim-BH3 fluorescence polarization; 0.68% of 320,000 active; inhibition, % at 10.9 µM;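 active = inhibition above the mean inhibition of all tested compounds plus 3 SD, set per campaign, cut at about 40% in these data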;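 also: 0% = DMSO wells and 100% = unlabeled Bim-BH3 peptide control; higher means more loss of mP so more displacement of Bim peptide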
GLD-1 TGE inh: GLD-1-TGE RNA interaction inhibition (C. elegans) | Q17339 | AID 2280 | inhibition, % at 5.96 µM | purified GLD-1 + fluorescein TGE RNA, fluorescence polarization | 0.44% of 320,000 active;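 active = percent inhibition above a per-plate cutoff, the plate mean of test compounds plus 3 SD, cut at about 30% in these data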;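 also: 0% = DMSO wells with GLD-1 and probe and 100% = wells lacking GLD-1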
Bcl-xL conf: counter-screen for MCL1 inhibitors: confirmation of human Bcl-xL inhibitors; shares compounds with MCL1-BIM inh; GST-Bcl-xL / FITC-Bim BH3 peptide FP binding; inhibition, % at 10.9 µM; 54% of 1,700 active; AID 2166;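 active = inhibition above a cutoff equal to the mean inhibition of all tested compounds plus 3 SD, cut at about 30% in these data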;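 also: 0% = DMSO wells and 100% = unlabeled Bim BH3 control peptide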
MCL1 inh confirm: MCL1-BIM-BH3 interaction inhibition, confirmation. inhibition, % at 10.9 µM. GST-MCL1 / FITC-Bim-BH3 fluorescence polarization. 61% of 1,700 active. shares compounds with MCL1-BIM inh;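 active = inhibition above the average of all tested compounds plus 3 SD, cut at about 40% in these data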;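 also: 0% = DMSO wells and 100% = unlabeled Bim-BH3 control peptide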
Active calls of the source: *. Compounds with a hit are over-represented: about 1.3% of the library has one in this group of screens.

For O=C1/C(=C/c2ccco2)SC(=S)N1C1CCS(=O)(=O)C1 (centres undefined) the results were MEX-5 binding -1, Bcl-xL primary 30, EBV gp42 block 2, MCL1-BIM inh 67*, GLD-1 TGE inh 18, Bcl-xL conf 14 and MCL1 inh confirm 18.
Cc1ccc(S(=O)(=O)C(C#N)c2nc3ccccc3nc2N2CCCC2)cc1 (centres undefined) was read as MEX-5 binding -4, Bcl-xL primary 83*, EBV gp42 block 91*, MCL1-BIM inh 75*, GLD-1 TGE inh 57*, Bcl-xL conf 64* and MCL1 inh confirm 63*.
`COc1ccccc1NC(=O)CCCCCN1C(=O)c2cccc([N+](=O)[O-])c2C1=O` gave MEX-5 binding 0, Bcl-xL primary 7, MCL1-BIM inh 5 and GLD-1 TGE inh 3.
Screening Clc1cccc2sc(N3CCCCC3)nc12 returned MEX-5 binding -2, Bcl-xL primary 69*, EBV gp42 block -2, MCL1-BIM inh 58*, GLD-1 TGE inh 19, Bcl-xL conf 2 and MCL1 inh confirm 6.
Screening COC(=O)c1ccc2ccn(CC(=O)NC3CCCCC3)c2c1 returned MEX-5 binding -1, Bcl-xL primary 28, EBV gp42 block -19, MCL1-BIM inh 49*, GLD-1 TGE inh 24, Bcl-xL conf 3 and MCL1 inh confirm -4.
For CCCNC(=O)c1ccc2c(=O)c(O)c(C)[nH]c2c1 the results were MEX-5 binding -13, Bcl-xL primary 11, EBV gp42 block 13, MCL1-BIM inh 17 and GLD-1 TGE inh -1.
For COc1ccc(-n2cnnc2SCC(=O)NC2CCCCC2)cc1 the results were GLD-1 TGE inh 9.
O=c1oc2cc(O)ccc2c2oc3cc(O)ccc3c12 was read as MEX-5 binding 0, Bcl-xL primary 10, EBV gp42 block 10, MCL1-BIM inh 14 and GLD-1 TGE inh -2.
COc1ccc(/C=C2\SC(=O)NC2=S)cc1OC was read as MEX-5 binding -36*, Bcl-xL primary 102*, EBV gp42 block 15, MCL1-BIM inh 122*, GLD-1 TGE inh 100*, Bcl-xL conf 38* and MCL1 inh confirm 36.
COc1ccc([C@H]2CC(=O)C=C(c3cccc4c3Oc3ccccc3S4)C2)cc1 was read as Bcl-xL primary 5, MCL1-BIM inh -3 and GLD-1 TGE inh 3.
Screening CC(C)CNC(=O)C(=O)NNC(=O)c1ccco1 returned MEX-5 binding -7, Bcl-xL primary 3, EBV gp42 block -10, MCL1-BIM inh 4 and GLD-1 TGE inh 6.
For O=C(CCc1ccccc1)Oc1ccccc1[N+](=O)[O-] the results were MEX-5 binding 0, Bcl-xL primary 7, MCL1-BIM inh 73*, GLD-1 TGE inh 3, Bcl-xL conf 3 and MCL1 inh confirm -1.
For COc1ccccc1NS(=O)(=O)c1ccc(N/N=C/c2ccccc2OCC(=O)O)c([N+](=O)[O-])c1 the results were MEX-5 binding 2, Bcl-xL primary 136*, EBV gp42 block 6, MCL1-BIM inh 141*, GLD-1 TGE inh 94*, Bcl-xL conf 184* and MCL1 inh confirm active.
Screening Cc1ccc2nc(N3CCN(c4ccccc4)CC3)c(C=O)c(=O)n2c1 returned MEX-5 binding -1, Bcl-xL primary 5, EBV gp42 block 6, MCL1-BIM inh 11 and GLD-1 TGE inh 2.
For Cc1ccc(CSc2ccc(C(=O)N3CCOCC3)cc2[N+](=O)[O-])cc1 the results were MEX-5 binding 3, Bcl-xL primary 5, EBV gp42 block 2, MCL1-BIM inh 49*, GLD-1 TGE inh -7, Bcl-xL conf 8 and MCL1 inh confirm -1.
O=C(C1CCCCC1)N1CCc2[nH]c3ccc(F)cc3c2C1 was read as MEX-5 binding 0, Bcl-xL primary 3, EBV gp42 block -3, MCL1-BIM inh 0 and GLD-1 TGE inh 2.
`CC(=O)c1c2c3c(c(Br)ccc3n(C)c1=O)C(=O)c1ccccc1-2` gave MEX-5 binding -4, Bcl-xL primary 67*, MCL1-BIM inh 64*, GLD-1 TGE inh 57*, Bcl-xL conf 42* and MCL1 inh confirm 43*.
